Test results taken from PubChem BioAssay.
Several values for one entry are separate records, joined by “and”; a condition that tells them apart may be missing. Equal entries are not always repeated. Activity calls are given as the source filed them. Unless noted, the rule behind the calls is not given here.

Experiments:
[1] = Cy5 fluorescence interference with SSB-bound oligo, artefact control for HCV NS3 helicase inhibitor project, biochemical, NIH Clinical Collection, E. coli SSB (AID 743268)
[2] = test system: Hepatitis C virus NS3 helicase; assay: HCV NS3 helicase inhibitors, primary screen, biochemical, fluorescence polarization, NIH Clinical Collection (AID 743270); settings: NS3 helicase binding to Cy5-dT15 DNA, stronger effect = higher value, concentration not given here
[3] = molecular target: Single-stranded DNA-binding protein (Escherichia coli (strain K12)) (UniProt P0AGE0); assay: E. coli SSB displacement from DNA, counter-screen for HCV NS3 helicase inhibitor project, biochemical, fluorescence polarization, NIH Clinical Collection (AID 743271; in the data active = inhibition above about 28%); settings: stronger effect = higher value, concentration not given here
[4] = fluorescence interference in NS3h assay format, artefact control for HCV NS3 helicase inhibitor project, biochemical, NIH Clinical Collection (AID 743272); settings: fluorescence interference counterscreen, stronger effect = lower value;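 note: HCV NS3 helicase with a Cy5 labelled single stranded DNA probe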
[5] = stimulators of nuclear beta-catenin in C2C12, primary screen, imaging, WNT3A-conditioned medium, mouse C2C12, NPC library (AID 1117326; in the data active = nuclear beta-catenin stimulation mostly above about 4.2%, no sharp cut-off; inactive = mostly below about 10%); settings: stronger effect = higher value
[6] = stimulators of insulin release from INS-1E, primary screen, cell-based, 5 mM glucose, NPC library (AID 1117329;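 active = compound raises insulin release from rat beta cells at 5 mM glucose, no numeric limit stated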); settings: rat INS-1E insulin secretion, at 10 µM, stronger effect = higher value
[7] = growth inhibition of GSK3B-pretreated HCT116 cells – cell-based, CellTiter-Glo, 0.2 to 20 µM (AID 1117336;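 active = compounds lowering colon cancer cell viability after pretreatment blocking the GSK3B kinase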); settings: HCT116 viability after GSK3B inhibitor, at 20 µM, stronger effect = higher value
[8] = inhibition of endothelial tube formation, primary screen, imaging, VEGF stimulated, CD31 staining, tube area, NPC library (AID 1117340;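 active = compound that reduces growth-factor-driven endothelial tube area in a mixed cell culture, no cutoff stated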); settings: VEGF-stimulated ADSC/ECFC co-culture, at 10 µM, stronger effect = higher value
[9] = glucagon-like peptide 1 release enhancers, primary assay, NCI-H716 cell line, NPC library (AID 1117341;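 active = compound raises GLP1 secretion from the human gut endocrine cells, with no numeric limit stated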); settings: NCI-H716 cells, at 10 µM, stronger effect = higher value
[10] = HCT116 colon cancer cell growth inhibition, primary screen, CellTiter-Glo luminescence, NPC library (AID 1117342;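 active = compounds that lower survival of HCT116 colon cancer cells in the luminescence readout, no numeric limit stated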); settings: at 20 µM (top of the series)
[11] = CellTiter-Glo luminescent readout of SW480 viability loss, NPC library primary (AID 1117343;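 active = compounds that lower viability of the colon cancer cells in the luminescence readout, with no numeric limit stated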); settings: CellTiter-Glo luminescence; at 20 µM (top of the series)
[12] = decreased DLD-1 cellular survival, CellTiter-Glo luminescent readout, NPC compound collection, primary HTS (AID 1117346;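 active = compounds that lower survival of DLD-1 colon cancer cells in the luminescence readout, no cutoff given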); settings: DLD-1 viability, CellTiter-Glo luminescence; at 20 µM (top of the series)
[13] = molecular target: 6-phosphogluconate dehydrogenase, decarboxylating (Homo sapiens) (UniProt P52209); assay: 6PGD enzyme inhibitors, primary screen, biochemical, human, recombinant enzyme, NADPH absorbance (AID 1159550;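 active = at least 20% inhibition of 6-phosphogluconate dehydrogenase activity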); settings: recombinant 6PGD, NADPH absorbance 341 nm; at 10 µM; stronger effect = higher value
Chain of 6-phosphogluconate dehydrogenase, decarboxylating (Homo sapiens) (P52209 whole entry, looked up): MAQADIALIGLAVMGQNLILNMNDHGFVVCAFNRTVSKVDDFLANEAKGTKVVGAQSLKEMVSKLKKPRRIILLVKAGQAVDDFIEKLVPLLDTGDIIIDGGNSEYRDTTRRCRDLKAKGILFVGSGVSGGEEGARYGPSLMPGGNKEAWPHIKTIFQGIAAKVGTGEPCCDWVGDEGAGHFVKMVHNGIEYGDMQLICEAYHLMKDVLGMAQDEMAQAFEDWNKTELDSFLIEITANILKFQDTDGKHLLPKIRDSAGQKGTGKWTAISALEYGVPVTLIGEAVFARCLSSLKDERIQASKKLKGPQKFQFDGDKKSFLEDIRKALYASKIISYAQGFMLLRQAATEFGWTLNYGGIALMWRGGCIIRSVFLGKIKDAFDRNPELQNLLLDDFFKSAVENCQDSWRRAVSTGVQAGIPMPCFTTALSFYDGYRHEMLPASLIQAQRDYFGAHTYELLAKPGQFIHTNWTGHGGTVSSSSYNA

[14] = differential killing of epithelial or mesenchymal cells, primary screen, imaging, PC-3E GFP, TEM4-18 mCherry, co-culture (AID 1345086;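 active = compounds killing one labelled cell type while sparing the other, by normalised counts and ratio limits, not self-fluorescent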;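 note: cells exposed to compound for 72 h before imaging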;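 for red/green cell ratio (normalised): normalised mesenchymal count divided by normalised epithelial count so high means epithelial killing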); settings: imaging cell counts, at 1 µM
[15] = survival rescue of mitochondrial mutant cells in low glucose, primary screen, MELAS cybrids, Rieske KO mouse fibroblasts, CellTiter-Glo (AID 1508586;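 active = mean z-score across replicates of 1.96 or higher in either the MELAS or the Rieske mutant cell line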;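 note: z relative to plate mean and SD of compound and empty wells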)
[16] = molecular target: NAD(+) hydrolase SARM1 (Homo sapiens) (UniProt Q6SZW1); assay: SARM1 TIR NADase inhibitors, cell lysate, NAD-Glo luminescence (AID 1508614;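 active = compound whose remaining NAD level is above about 45 nM, limit read from the data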;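 note: higher remaining NAD means stronger inhibition of SARM1 NADase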); settings: SAM-TIR HEK293T lysate NADase, at 1 µM, stronger effect = higher value
Chain of NAD(+) hydrolase SARM1 (Homo sapiens) (Q6SZW1 whole entry, looked up, the tested form may be a part): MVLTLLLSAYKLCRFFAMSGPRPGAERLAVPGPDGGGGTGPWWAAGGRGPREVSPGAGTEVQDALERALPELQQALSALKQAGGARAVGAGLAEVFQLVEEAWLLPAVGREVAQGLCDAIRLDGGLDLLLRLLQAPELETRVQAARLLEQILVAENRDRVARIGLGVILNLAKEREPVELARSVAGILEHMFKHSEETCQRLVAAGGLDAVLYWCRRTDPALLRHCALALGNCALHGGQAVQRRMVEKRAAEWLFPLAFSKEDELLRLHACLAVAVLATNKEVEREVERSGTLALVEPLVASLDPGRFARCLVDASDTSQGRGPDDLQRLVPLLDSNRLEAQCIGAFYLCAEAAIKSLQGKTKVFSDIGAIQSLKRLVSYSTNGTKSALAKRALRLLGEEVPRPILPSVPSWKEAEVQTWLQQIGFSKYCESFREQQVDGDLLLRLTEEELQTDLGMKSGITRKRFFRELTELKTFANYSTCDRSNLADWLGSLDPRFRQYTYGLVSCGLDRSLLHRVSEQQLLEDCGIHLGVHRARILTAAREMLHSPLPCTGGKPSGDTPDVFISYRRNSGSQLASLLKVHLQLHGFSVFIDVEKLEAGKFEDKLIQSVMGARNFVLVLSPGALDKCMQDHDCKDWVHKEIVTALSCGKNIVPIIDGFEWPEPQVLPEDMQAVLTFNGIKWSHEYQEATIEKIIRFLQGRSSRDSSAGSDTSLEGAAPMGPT

[17] = molecular target: Mitogen-activated protein kinase 7 (Homo sapiens) (UniProt Q13164); assay: ERK5 transactivation activators in reporter cells, primary screen, cell-based, HTS (AID 1508626;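 active = luciferase signal above three times the same-plate solvent-only control wells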;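 note: luciferase driven by Gal4-ERK5 fusion binding five Gal4 sites before minimal TATA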); settings: HeLa Gal4-ERK5 transactivation, 18 h, at 5 µM, stronger effect = higher value
Chain of Mitogen-activated protein kinase 7 (Homo sapiens) (Q13164 whole entry, looked up, the tested form may be a part): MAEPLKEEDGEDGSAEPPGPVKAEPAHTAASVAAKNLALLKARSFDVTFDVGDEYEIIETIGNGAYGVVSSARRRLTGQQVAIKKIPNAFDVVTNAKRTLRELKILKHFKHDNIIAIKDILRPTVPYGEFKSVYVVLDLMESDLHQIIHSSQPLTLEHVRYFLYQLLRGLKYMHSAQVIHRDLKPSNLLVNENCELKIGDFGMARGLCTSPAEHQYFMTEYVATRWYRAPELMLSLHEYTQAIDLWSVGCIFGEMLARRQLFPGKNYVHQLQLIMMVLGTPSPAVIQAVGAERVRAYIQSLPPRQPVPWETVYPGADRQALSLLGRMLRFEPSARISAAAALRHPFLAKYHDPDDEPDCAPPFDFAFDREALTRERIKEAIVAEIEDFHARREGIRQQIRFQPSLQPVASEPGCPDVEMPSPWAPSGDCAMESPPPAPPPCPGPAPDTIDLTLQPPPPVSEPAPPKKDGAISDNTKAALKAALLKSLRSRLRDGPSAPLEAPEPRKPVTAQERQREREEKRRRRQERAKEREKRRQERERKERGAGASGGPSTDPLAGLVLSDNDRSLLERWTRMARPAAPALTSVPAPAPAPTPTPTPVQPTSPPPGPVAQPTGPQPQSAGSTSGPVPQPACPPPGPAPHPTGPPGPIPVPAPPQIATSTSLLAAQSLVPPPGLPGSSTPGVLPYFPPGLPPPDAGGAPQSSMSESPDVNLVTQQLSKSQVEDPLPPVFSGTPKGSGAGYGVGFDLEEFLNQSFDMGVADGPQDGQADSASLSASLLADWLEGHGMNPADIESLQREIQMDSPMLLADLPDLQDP

F380Y = assay: modulators of BK channel variants, profiling panel, selectivity assay, cell-based, U2OS BacMam, thallium flux, beta subunits (AID 1259406;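 active = thallium flux through the channel raised or lowered by more than 3 SD from vehicle-only wells, actives on both sides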;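 note: initial slope of Thallos dye fluorescence rise after thallium is added; log ratio against the mean of 0.3% DMSO vehicle wells on the same plate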); settings: at 30 µM
[18] = liver-stage malaria parasite growth inhibition, primary screen, cell-based, HepG2, luciferase luminescence, HepG2 viability (AID 624349; in the data active = parasite load remaining mostly below about 12%, no sharp cut-off; inactive = mostly above about 10%;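 note: 100% = mean of DMSO negative control wells on the same plate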); settings: P. berghei liver stage in HepG2, luciferase luminescence, concentration not given here; parasite load remaining: stronger effect = lower value; viability: measured here: HepG2 viability without parasites
[19] = sensitizers of A549 cells to miR-34 induction, primary screen, imaging, A549 dox-inducible miR-34, nuclei and caspase counts (AID 1347080;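 active = compounds whose cell count with miR-34 switched on is under 0.7 times the count with it off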); settings: A549 miR-34 inducible, Hoechst nuclei count, 48 h
[20] = MELAS cybrid survival, CellTiter-Glo 48 h, stronger effect = higher value
[21] = Rieske KO mouse fibroblast survival, CellTiter-Glo 72 h
[22] = stronger effect = lower value, cell number ratio, induced over uninduced
[23] = measured here: relative caspase fold change +Dox/-Dox
[24] = measured here: total cells with miR-34 induction, stronger effect = lower value
[25] = measured here: total cells without miR-34 induction

CCCN(CCC)S(=O)(=O)c1ccc(C(=O)O)cc1
0.78: normalised cell number ([14]; measured here: epithelial PC-3E GFP cell survival)
inactive: fluorescence ratio [1] 1.02 | inhibition [2] -3.18% | inhibition [3] -0.48% | fluorescence ratio [4] 0.94 | nuclear beta-catenin stimulation ([5]; at 10 µM) -1.3% | insulin secretion stimulation [6] 0.5% | viability decrease [7] -23.6% | tube area decrease [8] -14.2% | GLP1 secretion stimulation [9] -0.7% | inhibition of viability [10] 12.4% | viability decrease (inhibition) [11] 14.9% | viability decrease (inhibition) [12] -10.5% | inhibition [13] 0.15% | red/green cell ratio (normalised) ([14]; actives lie on both sides, counts scaled to control wells, 1 = unselective) 1.43 | z-score [15, 20] -0.112 and 0.174 | remaining NAD [16] 10 nM | luciferase signal [17] 80 AU | log fold change Tl+ flux (F380Y) -0.012
-0.2%: nuclear beta-catenin stimulation ([5]; stimulation, at 2 µM)
1.12: normalised cell number ([14]; measured here: mesenchymal TEM4-18 mCherry cell survival)
-0.203 and 0.258: z-score [15, 21]

C#C[C@]1(O)CC[C@H]2[C@@H]3CCC4=CC(=O)CC[C@@H]4[C@H]3CC[C@@]21CC
inactive: parasite load remaining [18] 51.8% and 75.6% and 14.7% | fluorescence ratio [1] 1.02 | inhibition [2] -3.56% | inhibition [3] -0.1% | fluorescence ratio [4] 0.96 | nuclear beta-catenin stimulation ([5]; at 10 µM) 2.2% | insulin secretion stimulation [6] -1.1% | viability decrease [7] -54.4% | tube area decrease [8] 0.1% | GLP1 secretion stimulation [9] 4.1% | inhibition of viability [10] -5.1% | viability decrease (inhibition) [11] 4.3% | viability decrease (inhibition) [12] -24.6% | inhibition [13] -0.702% | fold change [19, 22] 0.855 and 0.976 and 0.873 | z-score [15, 20] 1.16 and 0.00976 | remaining NAD [16] 10 nM | luciferase signal [17] 44 AU | log fold change Tl+ flux (F380Y) 0.0315
10200 and 5870 and 9770: cell count [19, 25]
93.6% and 73.1% and 73.5%: viability [18]
8700 and 5730 and 8530: cell count [19, 24]
-0.1%: nuclear beta-catenin stimulation ([5]; stimulation, at 2 µM)
1.39 and 1.03 and 0.879: fold change [19, 23]
1.41 and 0.657: z-score [15, 21]

CC(=O)OCC(=O)[C@@]1(O)CC[C@H]2[C@@H]3CCC4=CC(=O)CC[C@]4(C)[C@H]3C(=O)C[C@@]21C
10700 and 11200: cell count [19, 25]
10600 and 10400: cell count [19, 24]
1.87 and 1.55: fold change [19, 23]
0.9%: nuclear beta-catenin stimulation ([5]; stimulation, at 2 µM)
inactive: parasite load remaining [18] 71.9% | fluorescence ratio [1] 1.07 | inhibition [2] -0.45% | inhibition [3] -0.48% | fluorescence ratio [4] 1.01 | nuclear beta-catenin stimulation ([5]; at 10 µM) 1.3% | insulin secretion stimulation [6] 2.1% | viability decrease [7] 3.8% | tube area decrease [8] -2.1% | GLP1 secretion stimulation [9] 7% | inhibition of viability [10] -5.5% | viability decrease (inhibition) [11] -2.6% | viability decrease (inhibition) [12] -11.3% | inhibition [13] -3.27% | fold change [19, 22] 0.993 and 0.93 | remaining NAD [16] 10 nM | luciferase signal [17] 28 AU | log fold change Tl+ flux (F380Y) -0.00173
95.8%: viability [18]
